# Counter-ions that a name gives are not always drawn.
# What was measured:
# Experiment in all cases: Euclidean distance of Cell Painting phenotypic profile (signed KS, 77 features) to DMSO centroid (dimensionless distance); 5 or 10 uM (library dependent); higher = stronger phenotypic change vs DMSO (phenoactivity)
# Conditions in all cases: 48 h
# 786-O = tested on: 786-O
# Procedure, shortened: (§1)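 Stained cells were imaged confocally at 20X with 9 fields per well, after 48 h of exposure to library compounds at 10 or 5 uM (set by library; 0.1% DMSO final). The cells were five cancer lines and a healthy fibroblast line. From the images, Harmony extracted 77 features, each expressed as a signed Kolmogorov-Smirnov statistic relative to same-plate vehicle wells. Phenoactivity is measured as Euclidean distance to the median vehicle profile, using plate-position-corrected, correlation-weighted profiles averaged across replicates at the top dose.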
# A549 = tested on: A549
# Procedure, shortened: as §1
# DU145 = tested on: DU145
# Procedure, shortened: as §1
# FB = tested on: FB
# Procedure, shortened: as §1
# HEPG2 = tested on: HEPG2
# Procedure, shortened: as §1
# OVCAR4 = tested on: OVCAR4
# Procedure, shortened: as §1
SMILES,Euclidean distance (786-O),Euclidean distance (A549),Euclidean distance (DU145),Euclidean distance (FB),Euclidean distance (HEPG2),Euclidean distance (OVCAR4)
CC(C)(Oc1ccc(Cl)cc1)C(=O)OCCOC(=O)c1cccnc1 [Etofibrate],0.948,0.732,0.949,1.01,0.725,0.894
Nc1ncc2ncn(CC3(OCP(=O)(O)O)CC3)c2n1 [Besifovir],1.03,0.329,1.01,1.2,0.716,0.915
COc1ccc(CCN(C)CCCC(C#N)(c2ccc(OC)c(OC)c2)C(C)C)cc1OC (centres undefined) [Verapamil HCl],0.99,0.567,0.723,1.41,0.719,
COc1ccc(C2CC(=O)c3c(O)cc(OC4OC(COC5OC(C)C(O)C(O)C5O)C(O)C(O)C4O)cc3O2)cc1OC (centres undefined) [Methyl-Hesperidin],0.924,0.527,1.16,0.637,0.966,1.25
FC(F)c1nc2ccccc2n1-c1nc(N2CCOCC2)nc(N2CCOCC2)n1,2.56,3.64,3.69,2.87,2.24,3.13
COc1ccccc1OCCNCC(O)COc1cccc2[nH]c3ccccc3c12 (centres undefined) [Carvedilol Phosphate],2.5,2.28,1.98,1.66,2.55,1.81
OCc1ccc(-c2ccc(-c3ccc(CO)s3)o2)s1,2.79,2.26,1.44,2.66,4.78,5.04
C[C@H](N[C@@H](CCc1ccccc1)C(=O)O)C(=O)N1CCC[C@H]1C(=O)O [Enalaprilat Dihydrate],1.22,1.17,0.803,0.927,0.793,1
O=C(O)c1ccccc1 [Benzoic Acid],1.39,1.16,1.58,0.886,1.6,0.868
C=C[C@H]1CN2CC[C@H]1C[C@@H]2[C@@H](O)c1ccnc2ccc(OC)cc12 [Quinidine sulfate],0.69,0.88,1.08,0.954,0.831,
CC(=O)O[C@H]1C[C@@H]2CC[C@@H]3[C@H](CC[C@@]4(C)[C@H]3C[C@H]([N+]3(C)CCCCC3)[C@@H]4OC(C)=O)[C@@]2(C)C[C@@H]1N1CCCCC1 [Vecuronium Bromide],1.85,1.53,1.34,1.07,0.966,1.28

# Reference: the supplement of paper PMC10127200
